Assay outcomes deposited in PubChem by several laboratories.
Rows were chosen to be rich in hits. Some 2.9% of all compounds tested hit in one or more screens of this group.
Peg3 promoter: Peg3 promoter-driven luciferase inhibitors, primary screen, cell-based, HeLa, luciferase luminescence; HeLa PEG-Prom luciferase reporter, overnight; inhibition, % at 20 µM; hit rate 1.7% among 360,000;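 active = inhibition of at least 50% at 20 µM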
KKLEB tox: cytotoxicity in KKLEB CF airway cells, primary screen, cytotoxicity control for CF NF-kB inhibitor project, cell-based, uHTS, fluorescence assay plates | KKLEB CF airway cells viability, ATPlite luminescence, overnight; active compounds read low; cells stimulated with P. aeruginosa culture filtrate | activity change (cytotoxicity), % at 5 µM | hit rate 0.36% among 360,000;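 active = corrected activity change at or below -50% at 5 µM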
CF NFkB block: inhibitors of PAF-induced NF-kB signaling, primary screen, cell-based, GFP fluorescence, uHTS; KKLEB NF-kB-GFP reporter, GFP fluorescence overnight; inhibition, % at 5 µM; hit rate 0.86% among 360,000;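 active = at least 50% inhibition at 5 µM, scaled per plate between neutral and stimulator controls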;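 note: PAF is a Pseudomonas aeruginosa culture filtrate used as stimulus; plate controls were PAF-stimulated DMSO wells for no effect and unstimulated DMSO wells for full effect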
TRPM1 prom inh: inhibitors of MITF-dependent TRPM1 promoter reporter, primary screen, cell-based, SK-MEL-5, single point, luciferase. SK-MEL-5 TRPM1 promoter luciferase, 24 h. hit rate 0.83% among 330,000. AID 488899, 2010. inhibition, % at 12.5 µM;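 active = mean inhibition across replicates of 60% or more, whatever share of single replicates reaches that level; inconclusive = some that reach 60%, reason not given; inactive = mean inhibition across replicates below 60%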
Shn3 inh set2: reduction of Shn3 3'UTR firefly luciferase signal, primary screen, Schnurri-3 inhibitor project, cell-based, Clone20 osteoblasts, set 2 | Clone20 osteoblast Shn3 3'UTR firefly luciferase, 24 h | inhibition, % at 12.5 µM | hit rate 0.52% among 360,000 | AID 588674, 2011;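 active = mean inhibition of at least 75% with every replicate also reaching 75%; inconclusive = mean inhibition at least 75% but some replicate below; inactive = mean inhibition below 75%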;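 note: 0% = median of neutral control wells and 100% = pilot-screen positive control compound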
EBV LMP1 NFkB: EBV LMP1-driven NF-kappaB luciferase reporter inhibitors, primary screen, cell-based, luminescence, single point; LMP1-induced NF-kappaB luciferase reporter cells; inhibition, % at 12.5 µM; hit rate 0.69% among 350,000; in the data active = inhibition above about 41%; inconclusive = no clear call, values can overlap the other calls;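 note: 0% = neutral control wells and 100% = reference inhibitor control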
* marks the source's active call; other numbers are inactive results; ? = inconclusive; nt = no result shown.

SMILES	Peg3 promoter	KKLEB tox	CF NFkB block	TRPM1 prom inh	Shn3 inh set2	EBV LMP1 NFkB
O=C(Nc1cc(C(=O)N2CCCC2)ccc1N1CCCC1)c1ccccc1F	-1.4	2.8	-12.7	26.7	15.9	50.6*
O=C(/C=C/c1ccccc1)C1C(=O)c2ccccc2C1=O	-120.7	-22.8	-5.5	0.0	-32.2	34.3
COc1ccncc1-c1ccc(C2=CC(=O)CC(C)(C)C2=O)cc1	-202.8	11.3	-1.4	nt	-96.0	-23.7
Cc1ccc(C)c(N2CCN(C(=O)CCc3nc(-c4cccc(Cl)c4)no3)CC2)c1	-318.3	4.4	0.5	-72.9	-149.1	-25.4
CN(C)S(=O)(=O)c1ccc(C(=O)/C=C/c2cccnc2)cc1	100.5*	7.4	11.8	-3.8	63.3	2.4
Cc1cccc(C)c1Nc1ncnc(N)c1[N+](=O)[O-]	0.1	4.1	3.9	4.9	4.5	-4.8
Cc1ccc(C(=O)O/N=C(\N)c2ccccc2)c(Cl)c1	34.2	-32.1	-5.5	51.0	32.2	34.9
O=C(COC(=O)c1ccc(F)cc1F)NCc1ccc2c(c1)OCO2	0.3	-22.7	7.6	5.2	-21.7	-1.1
CCOC(=O)N1CCN(C2=C(NS(=O)(=O)c3ccc(Br)cc3)C(=O)c3ccccc3C2=O)CC1	17.1	12.0	58.5*	nt	-8.8	-7.1
Cc1ccc(C)c(S(=O)(=O)Nc2cc(SCC(=O)O)c(O)c3ccccc23)c1	97.1*	-53.5*	81.2*	67.1*	55.5	1.1
COc1cccc(COC(=O)CSCC(=O)Nc2ccc(C)cc2)c1OC	17.0	-3.6	-32.7	nt	-8.6	-1.5
O=C(c1ccc(Cl)cc1)C(CN1CCCC1)c1ccccc1 (stereo not drawn)	76.2*	-59.6*	68.9*	77.2*	-1.3	46.3*
COC(=O)c1cc(S(=O)(=O)n2nc(C)c(Br)c2C)c(Cl)cc1Cl	87.1*	-15.9	-21.0	3.8	10.0	3.0
Cc1ccc(NNC(=O)C(O)(c2cccc(C(F)(F)F)c2)c2cccc(C(F)(F)F)c2)cc1	67.0*	5.9	-13.8	5.9	23.5	-9.7
COc1cccc(-c2cnc(C(O)c3ccc(CN4CCCC4)cc3)[nH]2)c1 (stereo not drawn)	8.6	-1.2	-18.3	nt	-9.8	nt
Cc1ccc(C(=O)O/N=C(\N)c2ccccn2)c(Cl)c1	103.1*	-72.1*	-12.8	nt	68.9	82.8*
OC[C@@H]1[C@@H](c2ccccc2)C(c2ccc(F)cc2)=NN1c1ccccc1	24.5	4.3	20.6	7.6	-5.7	-0.6
OC[C@@H]1[C@@H](c2ccc(Cl)cc2)C(c2ccc(F)cc2)=NN1c1ccccc1	84.7*	-7.3	13.7	10.0	21.9	-1.0
COc1cc(CN2C[C@@H](CO)O[C@@H](n3cnc4c(NCc5ccncc5)ncnc43)C2)cc(OC)c1OC	-7.0	-11.1	5.9	nt	-9.8	nt
CC(O)(c1ccc(F)c(F)c1)c1nc(-c2cccc(C(F)(F)F)c2)cs1 (stereo not drawn)	10.0	-17.3	-1.1	nt	3.6	nt
CCC(=O)N1CCCC1(C)C(=O)Nc1cc(OC)ccc1OC (stereo not drawn)	1.7	7.5	-8.7	nt	-0.4	nt
O=C(c1ccc(Cl)cc1)C1CCN(Cc2ccccc2)CC1	10.2	-8.6	8.6	nt	-3.5	1.7
O=C1NC[C@H](Cc2ccccc2)N(CC2CCN(CCC34CC5CC(CC(C5)C3)C4)CC2)C1=O	4.5	-1.8	13.6	-12.1	-19.2	2.3
CN(CCCn1ccc(NC(=O)OCc2ccccc2)nc1=O)CCc1ccccn1	-13.5	3.8	-7.3	nt	6.9	5.1
O=C1CSC(=S)N1Cc1ccccc1	6.6	5.5	17.1	nt	-15.0	41.5*
SMILES	Peg3 promoter	KKLEB tox	CF NFkB block	TRPM1 prom inh	Shn3 inh set2	EBV LMP1 NFkB
CCOC(=O)c1ccccc1NS(=O)(=O)c1ccc(OCC)cc1	38.0	-13.6	20.2	11.5	9.1	-13.5
CCc1ccc2c(c1)NC(=O)C2(C)Cc1ccccc1OC (stereo not drawn)	-0.8	22.6	-18.8	nt	-6.9	nt
CCOC(=O)/C(=C/c1ccc(OC(F)F)cc1)C1=Nn2c(nnc2-c2ccc(Cl)cc2)SC1	106.3*	-104.1*	92.3*	94.9*	94.6*	16.2
CCc1ccc(NC(=O)C2CCN(C(=O)N3CCOc4ccccc43)CC2)cc1	9.1	-4.0	13.3	nt	20.3	-10.0
Cc1cc(O)ccc1-c1ccc2nncn2c1	-5.9	6.8	-6.2	nt	-24.3	nt
O=C(Nc1ccc2oc(-c3cccnc3)nc2c1)c1ccc(Br)o1	-0.4	13.6	-6.9	9.8	0.0	7.1
O=C(O)c1cc(N=Nc2c(O)ccc3ccccc23)cc(C(=O)O)c1	0.2	-10.1	5.3	15.0	0.9	-16.7
COc1ccc(N2C(=O)CC(Sc3nnc(-c4ccccc4)o3)C2=O)cc1 (stereo not drawn)	84.9*	4.9	26.1	16.0	60.8	?
O=C(NCc1ccccc1)c1cc(C2COCCN2S(=O)(=O)c2cccs2)on1 (stereo not drawn)	10.6	14.2	-23.3	nt	3.1	nt
CCOCc1c(C(=O)NC2=Nc3ccccc3NC(CC)=C2C(=O)OCC)oc2ccccc12	65.5*	-98.8*	86.2*	1.3	39.4	10.2
COc1ccc(-c2nnn(CC(=O)Nc3ccc4c(c3)OCCO4)n2)cc1OC	4.8	-13.6	15.4	-9.4	85.4*	-8.1
O=C(Nc1ccc(Br)cc1)c1cccc(-n2cnnn2)c1	-63.0	-14.2	-1.3	-6.9	-4.7	7.8
Brc1ccc(OCc2ccccc2)c(CNCc2ccncc2)c1	50.6*	-12.0	14.9	4.7	68.7	6.1
COC(=O)c1ccccc1NC(=O)c1ccco1	-1.4	-14.5	-5.2	-3.0	-3.1	2.7
CC1(C(=O)NS(=O)(=O)C2CC2)CCCN(C(=O)Cc2ccc3ccccc3c2)C1 (stereo not drawn)	10.4	-5.4	15.1	nt	-0.8	nt
Cc1cccc(NC(=O)c2cnc3sccn3c2=O)c1	-192.5	0.3	-15.5	nt	-6.3	8.0
COc1ccc(C(=O)c2sc(NC(C)C)nc2N)cc1OC	34.4	-4.4	57.7*	0.3	-9.0	-3.0
Cc1ccc(N/C(N)=N/c2nc(C)cc(N3CCCCC3)n2)c(C)c1	90.8*	-21.6	20.0	24.3	96.3*	14.5
Cc1noc(/C=C/c2ccco2)c1S(=O)(=O)N1CCC(C(=O)N(C)Cc2ccccc2)CC1	5.8	8.6	-4.9	-1.2	26.9	-0.1
O=C(Nc1ccc(C(=O)O)cc1)/C(=C\c1ccc2c(c1)OCO2)NC(=O)c1ccccc1Cl	1.1	-5.9	11.5	nt	-7.8	2.9
